From PubChem BioAssay
PfHsp90 yeast 2 – reduces growth (ATP signal) of yeast expressing P. falciparum Hsp90 | inhibition, % at 9.4 µM | 0.32% of 310,000 active | S. cerevisiae expressing PfHsp90, BacTiter-Glo ATP, 48 h; yeast lacking PDR1 and PDR3 efflux regulators | AID 504621;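 active = every replicate shows inhibition above about 80%, whatever the replicate mean, limit read from the data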
TIM10 inh – growth inhibitors of TIM10 yeast strain; inhibition, % at 10 µM; AID 463195; 1.4% of 330,000 active; S. cerevisiae TIM10 strain growth, BacTiter-Glo luminescence, 24 h;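 active = inhibition of 40% or more at the single tested concentration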;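 note: wild-type TIM10 isogenic control strain grown at permissive 25 °C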
NLRP3 yeast inh – blocks the NALP3 inflammasome reconstituted in yeast | Yeast reconstituted NLRP3/ASC/caspase-1, beta-gal luminescence, 24 h | inhibition, % at 10 µM | 0.39% of 330,000 active;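 active = inhibition of 50% or more; inactive = inhibition below 50%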
NALP1 inh – NALP1 inhibition | S. cerevisiae NALP1/ASC/caspase-1 growth, X-gal OD620, 72 h | inhibition, % at 10 µM | 0.61% of 280,000 active | AID 2071; in the data active = inhibition mostly above about 24%, no sharp cut-off; inactive = mostly below about 32%
tim23-1 inh – tim23-1 yeast growth inhibition. S. cerevisiae tim23-1 growth, BacTiter-Glo luminescence, 24 h. inhibition, % at 20 µM. 1.3% of 330,000 active. AID 463212;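 active = growth inhibition of the mutant yeast at or above 50%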;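 note: temperature-sensitive mutant grown at 25 °C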
tim10-1 inh – growth inhibitors of tim10-1 mutant yeast. S. cerevisiae tim10-1 ts strain growth, BacTiter-Glo, 24 h. inhibition, % at 20 µM. 2.2% of 330,000 active;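 active = inhibition of at least 40%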;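 note: mutant grown at 25 °C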
tim10-1 conf – confirmation of tim10-1 mutant yeast growth inhibitors; shares compounds with tim10-1 inh; S. cerevisiae tim10-1 ts strain growth, BacTiter-Glo, 24 h; inhibition, % at 20 µM; 56% of 7,400 active;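 active = inhibition of yeast growth at or above a set limit in either of two repeat tests at 20 µM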;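 note: tim10-1 mutant grown at permissive 25 °C to find synthetic lethal compounds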
Of the large screens only hits and unclear results are named; the others gave an inactive call (follow-up assays come after a bar, where shown). This is a sample that favours compounds with a hit; in the whole collection about 4.1% have one here.

CCOC(=O)c1c(NC(=O)CSc2nccn2C)sc(C(=O)NC)c1C	none (no result: NALP1 inh)
Nc1cccc(Nc2nc(OC(C(F)(F)F)C(F)(F)F)nc(OC(C(F)(F)F)C(F)(F)F)n2)c1	tim10-1 inh 43 | tim10-1 conf 38
O=S(=O)(CC(O)CS(=O)(=O)c1ccc(Cl)cc1)c1ccccc1 (stereo not drawn)	none (no result: NALP1 inh)
Cc1ccc(S(=O)(=O)N2CCN(CCOc3cccc(C)c3)CC2)cc1	none (no result: NALP1 inh)
Cc1ccc(NC(=O)c2cccnc2)cc1C	none
COc1ccccc1CN1CC(C(=O)N(C)Cc2ccc(C)o2)CCC1=O (stereo not drawn)	none
Cc1cc(OCCCn2ccnc2)cc(C)c1Cl	none
O=C(C1CC(=O)N(c2ccccc2F)C1)N1CCOCC1 (stereo not drawn)	none (no result: NALP1 inh)
C/C(=C\C(=O)c1ccccc1)NNc1nc2ccccc2s1	tim10-1 inh 55 | tim10-1 conf 39
COc1cnc(-c2ccccn2)nc1Sc1ccc(Cl)cc1	tim10-1 inh 43.2 (no result: PfHsp90 yeast 2) | tim10-1 conf inactive
CCOC(=O)N1CCN(C(=O)c2cccc(N3C(=O)NC4CC3(C)Oc3ccc(Cl)cc34)c2)CC1 (stereo not drawn)	tim10-1 inh 45 | tim10-1 conf inactive
COc1ccc(NC(=O)N2CCNC(=O)C2CC(=O)Nc2ccc(F)cc2)cc1 (stereo not drawn)	none
CC1CCCCN1C(=O)C1CCN(c2nc(-c3ccccc3)nc3c2CCC3)CC1 (stereo not drawn)	tim10-1 inh 56.4 | tim10-1 conf inactive
Cc1ccc(C(=O)N2CC3(C)CN(C(=O)c4ccc(C)cc4)CC(C)(C2)C3=O)cc1	none
COc1ccc(OCc2cc(C(=O)N3CCN(C4CCCC4)CC3)no2)c(Cl)c1	tim10-1 inh 43.3 | tim10-1 conf 32.6
N#Cc1c(NC(=S)NC(=O)Cc2cccs2)sc2c1CCCCC2	tim10-1 inh 47 (no result: PfHsp90 yeast 2) | tim10-1 conf inactive
CSc1ccccc1NC(=O)C1CC(c2c(F)cccc2Cl)=NO1 (stereo not drawn)	tim10-1 inh 46.5 (no result: NALP1 inh) | tim10-1 conf 55.7
O=C(c1cccs1)c1c[nH]cc1-c1ccccc1	tim10-1 inh 52 (no result: PfHsp90 yeast 2, NALP1 inh) | tim10-1 conf 38
OCCC#Cc1c(-c2ccsc2)sc2ccccc12	tim10-1 inh 46.4 | tim10-1 conf inactive
CN=Cc1sc2ccccc2c1O	none
O=C(N/N=C1/CC2C=CCC12)c1cccs1 (stereo not drawn)	none
CSc1cccc(NC(=O)C2CCCN(c3ncnc4c3nc3n4CCCCC3)C2)c1 (stereo not drawn)	tim10-1 inh 48 | tim10-1 conf inactive
Cc1ccc2c(c1)N(CC(=O)NCC(C)c1ccccc1)C(=O)c1cccnc1O2 (stereo not drawn)	none
Cc1ccc(N2C(=O)C3CCC(C)(C2=O)C3(C)C)cc1 (stereo not drawn)	none
O=C(CSC(=S)N1CCCCC1)N1N=CCC1c1ccccc1 (stereo not drawn)	tim10-1 inh 41 | tim10-1 conf 32
CCn1c(=O)c(CCC(=O)NCC2CCCO2)c(C)c2c(C)nn(-c3ccc(C)cc3)c21 (stereo not drawn)	tim10-1 inh 41 | tim10-1 conf inactive
Oc1ccc(Nc2ccnc3cc(Cl)ccc23)cc1	none
O=C(c1ccccc1)C(CN1CCCCC1)c1ccccc1 (stereo not drawn)	none (no result: TIM10 inh, NLRP3 yeast inh, NALP1 inh, tim23-1 inh, tim10-1 inh)
COC(=O)c1ccc(N2C(=O)CC(SCC(=O)Nc3ccc(OC)cc3)C2=O)cc1 (stereo not drawn)	none (no result: NALP1 inh)
COc1ccccc1NC(=O)c1ccc[n+]([O-])c1	none
CCOC(=O)C1CCN(C(=O)c2cccc(N3C(=O)NC4CC3(C)Oc3ccc(C)cc34)c2)CC1 (stereo not drawn)	none
CC(C)CC(=O)N1CCN(Cc2ccc(Cl)cc2)CC1	none
COc1ccc(-n2c(=S)[nH]c3ccccc32)cc1	tim10-1 inh 42 | tim10-1 conf inactive
COC(=O)CCC(=O)Nc1ccc(Cl)c(Cl)c1	none
CCc1ccccc1OCC(=O)Nc1cccc(S(=O)(=O)N2CCCC2)c1	tim10-1 inh 42 (no result: NALP1 inh) | tim10-1 conf inactive
COc1ccc(/C=C(/NC(=O)c2ccccc2)C(=O)N/N=C/c2sccc2C)cc1	none
CN(C)S(=O)(=O)c1cccc(NC(=O)COc2cccc3ccccc23)c1	tim10-1 inh 41 (no result: PfHsp90 yeast 2, NALP1 inh) | tim10-1 conf 33
Cc1sc2ncnc(Sc3ccccc3C(=O)Nc3ccccc3Cl)c2c1C	tim10-1 inh 43 | tim10-1 conf inactive
CCOc1ccccc1C(=O)Nc1ccc2nc3n(c(=O)c2c1)CCCCC3	tim10-1 inh 55 | tim10-1 conf inactive
NC(=O)COC(=O)[C@H](Cc1c[nH]c2ccccc12)NC(=O)c1ccc(F)cc1	none
N#C/C(=C\C=C\c1ccccc1[N+](=O)[O-])C(=O)NCc1ccccc1	tim10-1 inh 45 | tim10-1 conf 35
Cc1ccc(NC(=O)C(C)N2C(=O)C3C4CC(C(Br)C4Br)C3C2=O)cc1 (stereo not drawn)	tim10-1 inh 48 (no result: PfHsp90 yeast 2) | tim10-1 conf 32
COc1ccc(Cl)cc1S(=O)(=O)N1CCN(C(=O)c2n[nH]c(=O)c3ccccc23)CC1	none (no result: NALP1 inh)
O=C1C2C(c3ccccc3)CC=CC2[C@H](c2ccc3ccccc3c2)N1Cc1ccccc1 (stereo partly drawn)	tim10-1 inh 46 | tim10-1 conf 38
Clc1ccc(Cl)c2sc(N3CCCC3)nc12	tim10-1 inh 47.5 | tim10-1 conf 36.6
CC1CCN(CCCCOc2ccc([N+](=O)[O-])cc2)CC1	none
CCOC(=O)[C@H]1[C@H]2COc3ccccc3[C@@H]2N2C(=O)CN(CC3CCCO3)C(=O)[C@@]12C (stereo partly drawn)	none (no result: NALP1 inh)
CC(NC(=O)c1ccco1)C(c1cccs1)N1CCN(c2ccc(F)cc2)CC1 (stereo not drawn)	tim10-1 inh 46.9 | tim10-1 conf inactive
CCOC(=O)c1cc(CC)sc1NC(=O)c1ccc2c(c1)OCCO2	tim10-1 inh 41 | tim10-1 conf inactive
CCc1cccc(NC(=O)CN(c2ccc(C)cc2)S(=O)(=O)c2c(C)noc2C)c1	tim10-1 inh 48.8 | tim10-1 conf 36.4
O=C(N/N=C/c1ccc(O)cc1)NC12CC3CC(CC(C3)C1)C2	tim10-1 inh 50 | tim10-1 conf 35
CCc1cc2ccc(C)cc2nc1SCC(=O)N1CCN(C(=O)c2ccco2)CC1	tim10-1 inh 42 | tim10-1 conf inactive
CC(=O)c1ccc(NC(=S)N2CCN(c3cccc(Cl)c3)CC2)cc1	none
CC(C)(C)c1nnc(NS(=O)(=O)c2ccc([N+](=O)[O-])cc2)s1	none
